{"source": "PubChem BioAssay (NCATS)", "key": {"[1]": {"experiment": "qHTS assay for small molecule activators of the p53 signaling pathway (AID 651743; active = well fitted activation curve with a large enough effect in the signal ratio, not every such curve was filed as active; the % refers to the signal ratio; also: series mostly up to about 92 µM; % of control where 0% means no effect)", "conditions": "HCT-116 p53RE-bla, beta-lactamase FRET ratio, 16 h; activation: hits give high values", "how_it_was_run": "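A beta-lactamase reporter under p53 response element control, stably carried by HCT-116 cells, reported pathway activation. Test compounds were applied for 16 hours at 37 C, and fluorescence was measured 2 hours after adding the B/G FRET substrate.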"}, "[2]": {"target": "Peroxisome proliferator-activated receptor alpha (Homo sapiens) (UniProt Q07869)", "sequence (Q07869 whole entry, looked up)": "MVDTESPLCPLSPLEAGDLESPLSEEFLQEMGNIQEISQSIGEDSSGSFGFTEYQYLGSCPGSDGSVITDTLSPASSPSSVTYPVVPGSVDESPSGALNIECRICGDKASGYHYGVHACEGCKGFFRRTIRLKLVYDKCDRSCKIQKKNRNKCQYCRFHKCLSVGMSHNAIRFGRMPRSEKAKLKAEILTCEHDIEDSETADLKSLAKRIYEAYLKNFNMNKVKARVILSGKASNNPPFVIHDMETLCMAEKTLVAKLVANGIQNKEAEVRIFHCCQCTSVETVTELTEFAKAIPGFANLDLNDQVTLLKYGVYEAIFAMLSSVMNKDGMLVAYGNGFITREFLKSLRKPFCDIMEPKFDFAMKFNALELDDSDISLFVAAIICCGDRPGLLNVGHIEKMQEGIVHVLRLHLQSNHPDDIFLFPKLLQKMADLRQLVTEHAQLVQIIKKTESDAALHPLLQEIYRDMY", "experiment": "qHTS assay for small molecule agonists of the peroxisome proliferator-activated receptor alpha (PPARalpha) signaling pathway (AID 651778); also: % of control where 0% means no effect", "conditions": "PathHunter PPARalpha complementation, chemiluminescence, 6 h; hits give high values", "how_it_was_run": "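Chemiluminescence from complemented enzyme reported PPARalpha activation in cells after 6 hr of compound treatment at 37 C. The detection reagent was incubated for 60 min at room temperature, and compounds were scored as agonists.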"}, "[3]": {"target": "Arylsulfatase A (Homo sapiens) (UniProt P15289)", "sequence (P15289 whole entry, looked up)": "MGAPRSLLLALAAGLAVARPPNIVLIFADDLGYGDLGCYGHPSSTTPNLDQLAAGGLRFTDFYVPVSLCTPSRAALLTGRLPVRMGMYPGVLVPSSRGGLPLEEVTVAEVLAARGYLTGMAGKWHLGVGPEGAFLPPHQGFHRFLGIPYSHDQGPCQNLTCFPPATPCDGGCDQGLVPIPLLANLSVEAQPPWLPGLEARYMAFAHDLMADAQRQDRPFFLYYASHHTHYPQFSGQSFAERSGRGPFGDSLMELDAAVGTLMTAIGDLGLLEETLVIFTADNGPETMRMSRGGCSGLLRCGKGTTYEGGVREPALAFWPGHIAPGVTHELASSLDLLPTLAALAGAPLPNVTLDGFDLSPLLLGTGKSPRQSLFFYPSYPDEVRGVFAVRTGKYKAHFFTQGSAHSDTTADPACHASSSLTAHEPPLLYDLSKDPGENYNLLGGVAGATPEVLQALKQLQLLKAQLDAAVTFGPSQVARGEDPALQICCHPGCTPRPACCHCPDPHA", "experiment": "qHTS screen for enhancers of Arylsulfatase A (ASA1): LOPAC Validation Assay (AID 720538)", "how_it_was_run": "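SV40-transformed fibroblasts from an MLD patient (ASA-I179S) were treated with compound for 48 h at 37 C. They were then lysed with 0.5 mM pNCS substrate (final) for 14 h at room temperature and stopped with NaOH; signal read by fluorescence (Ex 525/Em 598 nm), with increase denoting enhanced activity.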"}, "[4]": {"experiment": "qHTS assay for small molecule disruptors of the mitochondrial membrane potential - 1 hr assay (AID 651754; calls by dose curve; also: nearly all actives have a fitted effect of over 35% in size; also: potency is read from the fitted curve at half-maximal effect)", "how_it_was_run": "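Read-out: dye fluorescence at 490 nm ex/535 nm em (monomers) and 540 nm ex/590 nm em (aggregates) in HepG2 cells. Compound exposure 1 hr at 37C, followed by 30 min dye loading.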"}, "[5]": {"experiment": "qHTS assay to identify small molecules that stimulate interleukin-8 (IL-8) secretion (AID 651758; active = well fitted activation curve with a large enough effect in the signal ratio; the % refers to the signal ratio; also: potency is read from the fitted curve at half-maximal effect; as to activation: 0% is about no effect)", "how_it_was_run": "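Secreted IL-8 measured homogeneously by TR-FRET (two labelled anti-IL-8 antibodies, 1-3 h at room temperature) after a 16 h, 37 C compound treatment of THP-1 cells at 2000 cells/well.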"}, "[6]": {"experiment": "qHTS assay for environmental chemicals that activate the Aryl hydrocarbon Receptor (AhR) signaling pathway (AID 651777); also: % of control where 0% means no effect; nearly all actives have a fitted effect of over 15% in size", "conditions": "1A2-DRE human hepatoma cells, luciferase, 24 h; activation: hits give high values", "how_it_was_run": "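Luminescence (One-Glo, 30 min, room temperature) reports AhR-driven luciferase in stably transfected human hepatoma cells bearing DRE and CYP1A2 promoter. Cells (1,200/well) were treated with compound for 24 hr at 37 C in qHTS format.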"}, "[7]": {"experiment": "qHTS assay for small molecule agonists of the antioxidant response element (ARE) signaling pathway (AID 651741; active = well fitted activation curve with a large enough effect in the signal ratio; the % refers to the signal ratio; also: potency is read from the fitted curve at half-maximal effect)", "how_it_was_run": "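Agonist activity is measured as ARE-driven beta-lactamase expression in a stable HepG2 reporter line, using 16 h compound treatment at 37 C and a FRET substrate fluorescence readout after 2 h.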"}, "[8]": {"experiment": "qHTS assay for small molecule activators of the nuclear factor-kappa B (NF-kB) signaling pathway (AID 651749; active = well fitted activation curve with a large enough effect in the signal ratio; the % refers to the signal ratio; also: series mostly up to about 77 µM; % of control where 0% means no effect)", "conditions": "NF-kB-bla ME-180 cells, beta-lactamase FRET ratio, 16 h; hits give high values", "how_it_was_run": "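FRET-based beta-lactamase detection in ME-180 cells reports NF-kB response-element-driven transcription following overnight (16 hr) compound treatment.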"}, "[9]": {"experiment": "qHTS assay for small molecule disruptors of the mitochondrial membrane potential - 5 hr assay (AID 651755; calls by dose curve; also: nearly all actives have a fitted effect of over 40% in size; also: potency is read from the fitted curve at half-maximal effect)", "how_it_was_run": "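Membrane-potential dye readout: red aggregate (540 ex/590 em) versus green monomer (490 ex/535 em) fluorescence after 30 min dye loading, following 5 hr compound exposure at 37C of overnight-plated HepG2 cells.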"}, "[10]": {"target": "Tumor necrosis factor (Homo sapiens) (UniProt P01375)", "sequence (P01375 whole entry, looked up)": "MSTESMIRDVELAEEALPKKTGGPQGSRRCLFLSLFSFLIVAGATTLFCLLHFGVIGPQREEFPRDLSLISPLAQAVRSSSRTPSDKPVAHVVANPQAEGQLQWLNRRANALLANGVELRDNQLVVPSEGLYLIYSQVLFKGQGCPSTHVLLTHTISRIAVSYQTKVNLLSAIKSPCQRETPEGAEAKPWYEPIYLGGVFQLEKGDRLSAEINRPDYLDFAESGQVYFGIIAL", "experiment": "qHTS assay to identify small molecules that stimulate Tumor Necrosis Factor-alpha (TNF-alpha) secretion (AID 651757; active = well fitted curve in the direction sought with a large enough effect in the signal ratio; the % refers to the signal ratio; also: 0% is about no effect)", "how_it_was_run": "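THP-1 cells, 3000/well; compound 17 hrs, 37 C; add cryptate/XL665 anti-TNF-alpha antibody pair; 3 hr RT; TR-FRET (HTRF) read of secreted TNF-alpha. Quantitative HTS format.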"}, "[11]": {"target": "Nuclear receptor ROR-gamma (Homo sapiens) (UniProt P51449)", "sequence (P51449 whole entry, looked up)": "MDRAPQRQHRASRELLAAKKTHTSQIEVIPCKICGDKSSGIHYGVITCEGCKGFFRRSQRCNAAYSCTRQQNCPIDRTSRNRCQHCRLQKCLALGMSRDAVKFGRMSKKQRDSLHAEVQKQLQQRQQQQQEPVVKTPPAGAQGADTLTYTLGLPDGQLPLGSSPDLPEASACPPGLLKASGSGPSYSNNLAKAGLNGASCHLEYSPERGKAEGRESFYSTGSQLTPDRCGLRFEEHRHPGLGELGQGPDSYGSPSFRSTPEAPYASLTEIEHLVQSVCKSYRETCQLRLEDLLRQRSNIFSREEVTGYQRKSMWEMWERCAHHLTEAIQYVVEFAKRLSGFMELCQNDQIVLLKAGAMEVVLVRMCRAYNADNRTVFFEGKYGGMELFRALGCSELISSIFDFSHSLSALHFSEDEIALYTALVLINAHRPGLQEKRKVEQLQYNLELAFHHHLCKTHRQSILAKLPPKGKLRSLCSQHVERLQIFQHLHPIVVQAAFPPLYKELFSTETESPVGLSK", "experiment": "qHTS assay for small molecule antagonists of the retinoid-related orphan receptor gamma (ROR-gamma) signaling pathway (AID 651802); also: potency is read from the fitted curve at half-maximal effect; nearly all actives have a fitted effect of over 60% in size", "how_it_was_run": "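Luciferase read-out: ONE-Glo luminescence after 30 min at room temperature, following 16hr doxycycline induction at 37C, 5% CO2 of CHO cells with TET-inducible ROR and RORE-LUC reporter; decreased luminescence = reduced reporter activity.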"}, "[12]": {"target": "DNA polymerase iota (Homo sapiens) (UniProt Q9UNA4)", "sequence (Q9UNA4 whole entry, looked up)": "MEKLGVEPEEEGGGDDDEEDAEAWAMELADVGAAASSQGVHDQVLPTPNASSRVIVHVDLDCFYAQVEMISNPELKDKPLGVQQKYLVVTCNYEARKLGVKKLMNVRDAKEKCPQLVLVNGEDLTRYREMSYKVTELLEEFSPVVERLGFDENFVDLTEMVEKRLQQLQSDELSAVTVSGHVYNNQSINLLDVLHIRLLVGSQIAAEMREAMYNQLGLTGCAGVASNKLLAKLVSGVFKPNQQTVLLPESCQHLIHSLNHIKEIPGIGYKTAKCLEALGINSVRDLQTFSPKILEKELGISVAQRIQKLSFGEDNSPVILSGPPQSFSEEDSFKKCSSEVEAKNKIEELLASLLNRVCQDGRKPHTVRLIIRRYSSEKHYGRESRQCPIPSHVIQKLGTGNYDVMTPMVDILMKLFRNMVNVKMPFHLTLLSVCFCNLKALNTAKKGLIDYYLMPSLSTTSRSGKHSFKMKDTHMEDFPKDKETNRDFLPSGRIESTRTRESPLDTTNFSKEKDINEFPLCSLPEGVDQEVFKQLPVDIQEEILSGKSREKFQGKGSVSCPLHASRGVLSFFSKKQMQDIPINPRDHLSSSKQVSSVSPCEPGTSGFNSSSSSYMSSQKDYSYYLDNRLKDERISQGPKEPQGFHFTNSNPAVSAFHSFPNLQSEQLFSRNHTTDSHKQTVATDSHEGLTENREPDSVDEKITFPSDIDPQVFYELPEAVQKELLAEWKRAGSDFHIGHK", "experiment": "qHTS for Inhibitors of Polymerase Iota: Confirmatory Assay for Cherry-picked Compounds (AID 720496); also: potency is read from the fitted curve at half-maximal effect", "conditions": "Pol iota primer extension, TAMRA/BHQ fluorescence", "how_it_was_run": "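Kinetic fluorescence, 0 → 10 min, ex 525/em 598 nm. Pol iota 10 nM, 15 min RT preincubation with compound, then 50 nM (final) TAMRA/BHQ-2 primer-template substrate.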"}, "[13]": {"target": "DNA polymerase kappa (Homo sapiens) (UniProt Q9UBT6)", "sequence (Q9UBT6 whole entry, looked up)": "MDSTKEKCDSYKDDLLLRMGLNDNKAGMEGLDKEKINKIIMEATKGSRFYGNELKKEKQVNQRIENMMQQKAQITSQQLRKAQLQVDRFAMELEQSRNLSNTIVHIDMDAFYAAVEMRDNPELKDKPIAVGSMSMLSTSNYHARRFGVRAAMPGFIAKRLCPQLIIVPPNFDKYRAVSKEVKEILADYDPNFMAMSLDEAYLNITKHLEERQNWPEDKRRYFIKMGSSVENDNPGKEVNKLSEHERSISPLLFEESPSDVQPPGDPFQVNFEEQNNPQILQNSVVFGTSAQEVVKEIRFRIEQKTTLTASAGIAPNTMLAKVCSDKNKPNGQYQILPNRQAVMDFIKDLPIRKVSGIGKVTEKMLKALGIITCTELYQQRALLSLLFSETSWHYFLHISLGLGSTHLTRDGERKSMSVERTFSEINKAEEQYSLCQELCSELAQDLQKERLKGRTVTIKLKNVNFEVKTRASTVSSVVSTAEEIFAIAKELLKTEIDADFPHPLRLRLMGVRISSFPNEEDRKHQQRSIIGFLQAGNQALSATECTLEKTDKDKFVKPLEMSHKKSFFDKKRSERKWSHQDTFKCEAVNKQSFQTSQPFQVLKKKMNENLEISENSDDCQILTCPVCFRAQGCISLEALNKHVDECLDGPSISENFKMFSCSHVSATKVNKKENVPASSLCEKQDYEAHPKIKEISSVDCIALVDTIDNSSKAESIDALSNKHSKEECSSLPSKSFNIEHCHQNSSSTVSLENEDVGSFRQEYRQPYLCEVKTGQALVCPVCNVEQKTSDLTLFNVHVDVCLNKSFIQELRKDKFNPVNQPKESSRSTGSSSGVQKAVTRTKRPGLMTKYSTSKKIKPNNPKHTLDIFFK", "experiment": "qHTS for Inhibitors of Polymerase Kappa: Confirmatory Assay for Cherry-picked Compounds (AID 720501); also: potency is read from the fitted curve at half-maximal effect", "conditions": "purified Pol-kappa, fluorescent strand-displacement substrate", "how_it_was_run": "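Strand-displacement fluorescence read-out: TAMRA reporter released from a BHQ-2-quenched template, measured at 525/598 nm over a 10 min kinetic window. Substrate was 50 nM final; enzyme was 10 nM Pol-kappa, preincubated 15 min at room temperature with compound.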"}, "[14]": {"target": "DNA polymerase eta (Homo sapiens) (UniProt Q9Y253)", "sequence (Q9Y253 whole entry, looked up)": "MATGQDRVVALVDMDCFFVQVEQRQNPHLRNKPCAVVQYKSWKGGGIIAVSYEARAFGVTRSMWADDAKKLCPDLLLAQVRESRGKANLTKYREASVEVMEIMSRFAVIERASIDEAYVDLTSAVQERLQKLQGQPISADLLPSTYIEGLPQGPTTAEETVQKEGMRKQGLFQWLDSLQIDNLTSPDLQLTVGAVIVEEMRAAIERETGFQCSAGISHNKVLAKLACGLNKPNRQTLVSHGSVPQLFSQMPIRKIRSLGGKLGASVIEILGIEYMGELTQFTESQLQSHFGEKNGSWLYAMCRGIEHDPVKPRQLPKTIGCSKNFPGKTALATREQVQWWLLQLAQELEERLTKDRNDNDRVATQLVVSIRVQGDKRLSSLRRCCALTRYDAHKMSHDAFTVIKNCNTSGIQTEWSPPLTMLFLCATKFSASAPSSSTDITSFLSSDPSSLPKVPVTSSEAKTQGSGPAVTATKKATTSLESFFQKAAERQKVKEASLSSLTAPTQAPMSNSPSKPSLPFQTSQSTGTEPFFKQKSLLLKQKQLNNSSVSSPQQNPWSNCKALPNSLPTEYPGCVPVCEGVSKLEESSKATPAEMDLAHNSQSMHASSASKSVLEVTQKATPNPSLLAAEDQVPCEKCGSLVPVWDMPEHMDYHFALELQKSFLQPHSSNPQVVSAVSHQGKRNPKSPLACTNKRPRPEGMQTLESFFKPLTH", "experiment": "qHTS for Inhibitors of Polymerase Eta: Confirmatory Assay for Cherry-picked Compounds (AID 720502); also: potency is read from the fitted curve at half-maximal effect", "conditions": "Pol eta primer extension, TAMRA/BHQ fluorescence, 10 min", "how_it_was_run": "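Enzyme at 10 nM is mixed with pin-transferred compound and left 15 min at room temperature. Substrate (50 nM final) is then added, and plates are read at 0 min and after 10 min.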"}}, "note": "Where “and” joins values, the source holds several entries; their conditions need not be identical. Equal entries are not always repeated. Values without a mark were called inactive. Records with an inconclusive call do not appear. The list shows a part of the results. Calls of active or inactive are those of the source. Unless noted, calls follow the shape of the dose curve; as a rule, active = well fitted curve in the direction sought with a large enough effect; inconclusive = small, poorly fitted or top-dose-only effect, or another doubt; inactive = no such curve, though single readings can be large; an effect the other way counts as inactive or inconclusive.", "data": [{"smiles": "Oc1ccccc1O", "values": [{"measurement": "activation", "setting": "[1]", "value": 25.3, "unit": "%"}, {"measurement": "max response", "setting": "[2]", "value": -0.837, "unit": "%"}, {"measurement": "Potency", "setting": "[3]", "value": "inactive"}]}, {"smiles": "O=C1CN(/N=C/c2ccc([N+](=O)[O-])o2)C(=O)N1", "values": [{"measurement": "activation", "setting": "[1]", "value": 5.55, "unit": "%"}, {"measurement": "Potency", "setting": "[4]", "value": "37.6 µM (active)"}, {"measurement": "Potency", "setting": "[5]", "value": "inactive"}, {"measurement": "activation", "setting": "[6]", "value": 4.15, "unit": "%"}, {"measurement": "max response", "setting": "[2]", "value": -1.28, "unit": "%"}]}, {"smiles": "Nc1ccc(O)c([N+](=O)[O-])c1", "values": [{"measurement": "Potency", "setting": "[7]", "value": "26.6 µM (active) and 24.3 µM (active)"}, {"measurement": "activation", "setting": "[8]", "value": "-0.599% and -0.904%"}, {"measurement": "Potency", "setting": "[4]", "value": "33.5 µM (active)"}, {"measurement": "activation", "setting": "[6]", "value": "4.17% and 0.649%"}, {"measurement": "max response", "setting": "[2]", "value": "-1.01% and 0.176%"}]}, {"smiles": "O=C(OCc1ccccc1)c1ccccc1", "values": [{"measurement": "activation", "setting": "[8]", "value": 0.212, "unit": "%"}, {"measurement": "max response", "setting": "[2]", "value": -1.34, "unit": "%"}]}, {"smiles": "O=C(O)c1ccccc1Nc1cccc(C(F)(F)F)c1", "values": [{"measurement": "activation", "setting": "[1]", "value": 3.61, "unit": "%"}, {"measurement": "activation", "setting": "[8]", "value": -0.0531, "unit": "%"}, {"measurement": "activation", "setting": "[6]", "value": 0.429, "unit": "%"}]}, {"smiles": "C#C[C@]1(O)CC[C@H]2[C@@H]3CCc4cc(O)ccc4[C@H]3CC[C@@]21C", "values": [{"measurement": "activation", "setting": "[1]", "value": "11.3% and 11.7%"}, {"measurement": "activation", "setting": "[8]", "value": "2.58% and -0.453%"}, {"measurement": "Potency", "setting": "[4]", "value": "inactive"}, {"measurement": "Potency", "setting": "[9]", "value": "inactive"}, {"measurement": "outcome", "setting": "[10]", "value": "inactive"}, {"measurement": "Potency", "setting": "[5]", "value": "75 µM (active)"}, {"measurement": "activation", "setting": "[6]", "value": "-0.528% and -0.741%"}, {"measurement": "max response", "setting": "[2]", "value": "-1.9% and -2.24%"}, {"measurement": "Potency", "setting": "[11]", "value": "33.5 µM (active)"}]}, {"smiles": "Nc1nc2ccc([N+](=O)[O-])cc2s1", "values": [{"measurement": "Potency", "setting": "[7]", "value": "66.8 µM (active)"}, {"measurement": "activation", "setting": "[8]", "value": -0.326, "unit": "%"}, {"measurement": "Potency", "setting": "[4]", "value": "16.8 µM (active)"}, {"measurement": "Potency", "setting": "[9]", "value": "16.8 µM (active)"}, {"measurement": "activation", "setting": "[6]", "value": 8.89, "unit": "%"}, {"measurement": "max response", "setting": "[2]", "value": -11, "unit": "%"}]}, {"smiles": "c1cnc2c(c1)ccc1cccnc12", "values": [{"measurement": "activation", "setting": "[8]", "value": 1.8, "unit": "%"}, {"measurement": "Potency", "setting": "[4]", "value": "inactive"}, {"measurement": "activation", "setting": "[6]", "value": 2.54, "unit": "%"}, {"measurement": "max response", "setting": "[2]", "value": -3.72, "unit": "%"}, {"measurement": "Potency", "setting": "[11]", "value": "2.37 µM (active)"}]}, {"smiles": "CN(C)c1ccc(C(=C2C=CC(=[N+](C)C)C=C2)c2ccccc2)cc1", "values": [{"measurement": "Potency", "setting": "[4]", "value": "0.75 µM (active)"}, {"measurement": "Potency", "setting": "[9]", "value": "0.841 µM (active)"}]}, {"smiles": "CN1CCC[C@H]1c1cccnc1", "values": [{"measurement": "Potency", "setting": "[4]", "value": "inactive"}, {"measurement": "Potency", "setting": "[9]", "value": "inactive"}, {"measurement": "outcome", "setting": "[10]", "value": "inactive"}, {"measurement": "activation", "setting": "[6]", "value": "0.841% and 0.227%"}]}, {"smiles": "CC(C)OC(=O)c1cc(C(=O)OC(C)C)cc([N+](=O)[O-])c1", "values": [{"measurement": "activation", "setting": "[6]", "value": 4, "unit": "%"}]}, {"smiles": "CO/N=C(\\C(=O)N[C@@H]1C(=O)N2C(C(=O)O)=C(COC(C)=O)CS[C@H]12)c1csc(N)n1", "note": "(stereo in doubt)", "values": [{"measurement": "Potency", "setting": "[12]", "value": "18.9 µM (active)"}, {"measurement": "Potency", "setting": "[13]", "value": "9.47 µM (active) and 8.44 µM (active)"}, {"measurement": "Potency", "setting": "[14]", "value": "15.1 µM (active) and 19 µM (active) and 8.49 µM (active)"}]}]}
